Data on eight molecules can be found in PubChem BioAssay (NCI).

Structures are written as SMILES. About 83,000 compounds went through this panel and 20% of them were active in at least one assay; those are over-represented in the sample as a whole.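 Activity criterion: percent growth below 10, measured after cells in 96-well plates were exposed to a single compound concentration for 48 hours.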 A number with no mark means an inactive call. Activity calls are given as the source filed them.

Common to all, as to assay: NCI-60 one-dose screen, 48 h (100 = growth as untreated, 0 = no growth, -100 = all killed)
Holding throughout (conditions): 10 µM unless noted

Assay [1] deals with SR leukemia.
For assay [2], the system named is RPMI-8226 leukemia.
Assay [3] has as its system OVCAR-8 ovarian.
Assay [4] deals with OVCAR-5 ovarian.
Assay [5] has as its system OVCAR-4 ovarian.
In assay [6] the test system is SK-OV-3 ovarian.
In assay [7] the test system is IGROV1 ovarian.
The test system of assay [8] is OVCAR-3 ovarian.
The test system of assay [9] is HS 578T breast.
Assay [10] has as its system T-47D breast.
Assay [11] has as its system BT-549 breast.
The subject of assay [12] is MDA-MB-435 melanoma.
In assay [13] the test system is SW-620 colon.
Assay [14] relates to MCF7 breast.
In assay [15] the test system is HCT-116 colon.
The test system of assay [16] is HCC-2998 colon.
Assay [17] deals with KM12 colon.
The subject of assay [18] is NCI/ADR-RES ovarian.

As to `COC(=O)[C@]12CC[C@@H](C)[C@H](C)[C@@H]1C1=CC[C@@H]3[C@@]4(C)C(c5ncon5)=C[C@@](C)(CO)C4=CC[C@@]3(C)[C@]1(C)CC2`, the growth in assay [1] was -15.5% (active); in [2], -32.4% (active); in assay [3] it was -6.22% (active); in [4], -56.2% (active); in [5], 5.83% (active); in [6] it was 68.9%. Also, the growth is -10.8% (active) in assay [7]; -86.8% (active) in assay [8]; 12.5% in assay [9]; -0.698% (active) in assay [10]; 8.08% (active) in assay [11]; -24% (active) in assay [12]. In addition, the growth in assay [13] was -34.7% (active); in assay [14], -63% (active); in assay [15], -83.1% (active); in assay [16], -83.3% (active); in assay [17], -47.6% (active).
For the molecule `N#CC1=C(N)Oc2c(c(N)nn2-c2ccccc2)C1c1ccc(Cl)cc1Cl` (stereo not given), the growth is 97.3% in assay [1]; 94.4% in [2]; 96.9% in assay [3]; 98.2% in assay [4]; 95.7% in assay [5]; 92.5% in assay [6]. Moreover, the growth in assay [7] was 101%; in assay [8] it was 110%; in assay [9], 101%; in [10] it was 77.6%; in [11], 97.8%; in assay [12], 103%. The growth in assay [13] is 100%; in assay [14], 98.3%; in [15] it was 94.4%; in [16], 106%; in assay [17], 99.3%.
For `C=C(C)[C@@H]1CC[C@]2(CN)CC[C@]3(C)[C@H](CC[C@@H]4[C@@]5(C)CCC(=O)NC(C)(C)[C@@H]5CC[C@]43C)[C@@H]12`, the growth in assay [1] was -27.1% (active); in [2] it was 37.9%; in [3], 66.5%; in assay [4], 97.8%; in [5], 70.7%; in assay [6], 92%. For the same molecule, the growth in assay [8] was 88%; in [9], 84.1%; in assay [18] it was 70%; in assay [10], 53.9%; in assay [11] it was 80.8%; in assay [12] it was 92.7%. In addition, the growth was 75.9% in [13]; 41.5% in assay [14]; 11.7% in assay [15]; 97.7% in [16]; 81% in assay [17].
Take `CC(=O)Nc1cc(F)cc(C(F)(F)F)c1Cl`: the growth in [1] was 101%; in assay [2] it was 105%; in assay [3], 105%; in [4], 96.2%; in assay [5], 98.1%; in assay [6], 106%. For the same molecule, the growth in assay [8] is 104%; in assay [9], 88.2%; in assay [18] it was 96.1%; in [10], 96.7%; in [11] it was 95.8%; in assay [12], 99.3%. In addition, the growth was 95.2% in [13]; 91.5% in assay [14]; 94.1% in assay [15]; 98.4% in [16]; 96.3% in [17].
Regarding `NC(Cc1ccc(O)cc1)C(=O)N/N=C/c1ccccc1O` (stereo not given), the growth in [1] is 82.5%; in assay [2] it was 103%; in assay [3] it was 96.2%; in assay [4] it was 110%; in assay [5], 90.1%; in [6], 113%. In addition, the growth in assay [8] was 103%; in assay [9], 107%; in assay [10], 98.1%; in assay [11] it was 95.4%; in assay [12] it was 108%; in assay [13], 107%. Also, the growth is 96.2% in [14], 97.2% in assay [15], 100% in assay [16] and 97.6% in [17].
In the case of `NCCNc1nc(-c2ccccc2)nc2nc(-c3ccccc3)oc12`, the growth in [1] is 7.63% (active); in assay [2], 68.7%; in assay [3], 97.7%; in assay [4], 105%; in assay [5], 96.5%; in assay [7], 81.8%. In addition, the growth in assay [8] is 88.2%; in assay [9], 91.3%; in assay [18] it was 91.8%; in assay [10] it was 81.7%; in [11], 97.7%; in assay [12] it was 92.2%. Moreover, the growth in [13] was 51%; in assay [14], 81.2%; in assay [15], 54.7%; in [16], 98.6%; in assay [17], 98.8%.
With `NCCn1cc(-c2nc(-c3c[nH]c4ncccc34)cs2)c2ccccc21`, the growth in assay [1] is 62.6%; in assay [2], 78.1%; in assay [3], 86.7%; in assay [4] it was 102%; in assay [5] it was 68.2%; in assay [7] it was 50.2%. For the same molecule, the growth in assay [8] is 90.8%; in [9], 84.4%; in assay [18] it was 98.1%; in [10] it was 22.6%; in assay [11] it was 98.9%; in [12], 98.3%. Further, the growth in assay [13] was 96.1%; in assay [14], 60.4%; in assay [15], 94.5%; in [16] it was 93.8%; in [17], 73.4%.
For the molecule `Cc1nn(-c2ccc(Br)cc2)c2nc3[nH]c(=O)[nH]c(=O)c3nc12`, the growth is 114% in assay [1]; 121% in assay [2]; 111% in assay [3]; 112% in assay [4]; 103% in assay [5]; 107% in assay [7]. In addition, the growth in assay [8] is 117%; in assay [9], 104%; in assay [18] it was 107%; in assay [10] it was 102%; in assay [11] it was 94.2%; in assay [12] it was 99.1%. The growth in assay [13] is 103%; in assay [14], 93.4%; in [15] it was 98.3%; in assay [16] it was 114%; in assay [17] it was 103%.
